Values of other authors as cited in PubChem BioAssay AID977611.
The whole screen tested about 3,900 compounds, of which about 3,900 (100%) were called active. No cut-off is given here; in the data, nearly all actives have Kd up to about 4200 µM. So high a share suggests a set chosen from earlier hits. The list shows a part of the results. Numbered stars: 1 amine (or outer) side, 2 acyl side, 3 side chain; on linkers, the order of the positions; unused ones are H or OH. Square brackets hold non-standard residues; d marks the D form. Peptide text beside a SMILES is read from it. X2 = C[C@@H](O)C(C)(C)n1cc([C@@H](O)[C@H](N[*:1])C(=O)[*:2])c2ccccc21; Ala(3R-Me,3-isobutenyl) = CC(C)=C[C@@H](C)[C@H](N)C(=O)O; NMeLeu(5-OH,4R) = CN[C@@H](C[C@@H](C)CO)C(=O)O; Phe(βR-OMe) = CO[C@H](c1ccccc1)[C@H](N)C(=O)O; NMeL = CN[C@@H](CC(C)C)C(=O)O

Assay: PubChem AID 977611
Conditions: PDB protein-ligand complexes, literature Kd

O=C1N[C@@H](c2ccc(O)cc2)c2c(-c3ccccc3)n[nH]c21
Kd (protein: Capsid protein p24, PDB entry 4u0f): 1.2 µM (active)

CC(C)C[C@H](NC(=O)CNC(=O)[C@@H](N)CCC(N)=O)C(=O)N[C@@H](CC(C)C)C(=O)N[C@@H](CC(=O)O)C(=O)N[C@@H](C)C(=O)N[C@@H](CC(C)C)C(=O)N[C@@H](CC(=O)O)C(=O)N[C@@H](CC(C)C)C(=O)N[C@@H](C)C(=O)N[C@@H](CO)C(=O)O
Kd (protein: 14-3-3 protein zeta/delta, PDB entry 4n7g): 2.2 µM (active)

CC(C)C[C@H](NC(=O)[C@H](CO)NC(=O)[C@H](CC(=O)O)NC(=O)[C@H](CC(C)C)NC(=O)[C@H](CC(C)C)NC(=O)[C@H](CC(=O)O)NC(=O)[C@H](CC(=O)O)NC(=O)[C@@H](NC(=O)[C@H](CCC(N)=O)NC(=O)[C@H](CC(=O)O)NC(=O)[C@H](CCC(N)=O)NC(=O)[C@H](CO)NC(=O)[C@H](C)NC(=O)[C@@H](NC(=O)[C@@H](NC(=O)CNC(=O)[C@H](C)N)C(C)C)C(C)C)C(C)C)C(=O)NCC(=O)N[C@@H](Cc1ccccc1)C(=O)O
Kd (protein: Chemotaxis protein cheY, PDB entry 2pl9): 67.4 µM (active)

O=C(O)Cc1ccc(N2C(=O)C(O)=C(C(=O)c3ccc(Cl)s3)[C@@H]2c2cc(Br)cs2)cc1
Kd (protein: Polymerase cofactor Ebola virus VP35, PDB entry 4ibf): 36.8 µM (active)

Cc1cc(C)c([C@H]2C(C(=O)c3cccs3)=C(O)C(=O)N2c2ccc(CC(=O)O)cc2)cc1C
Kd (protein: Polymerase cofactor Ebola virus VP35, PDB entry 4ibb): 271 µM (active)

CN[C@@H](C)Cc1ccccc1
Kd (protein: Anti-METH scFv, PDB entry 4gqp): 0.00025 µM (active)

CO[C@H](c1ccccc1)[C@@H]1NC(=O)[C@H](C)NC(=O)[C@H](C[C@@H](C)CO)N(C)C(=O)[C@H]([C@H](O)c2cn(C(C)(C)[C@@H](C)O)c3ccccc23)NC(=O)[C@H]([C@H](C)C=C(C)C)NC(=O)[C@H](CC(C)C)N(C)C(=O)[C@H](C(C)C)NC1=O (cyclo(A[Phe(βR-OMe)]V[NMeL][Ala(3R-Me,3-isobutenyl)][X2][NMeLeu(5-OH,4R)]))
Kd (protein: Probable ATP-dependent Clp protease ATP-binding subunit(F2Y mutant), PDB entry 3wdd): 0.78 µM (active)
Kd (protein: Probable ATP-dependent Clp protease ATP-binding subunit, PDB entry 3wdc): 0.012 µM (active)
Kd (protein: Probable ATP-dependent Clp protease ATP-binding subunit, PDB entry 3wde): 0.124 µM (active)

CNC(=O)Nc1cc(Br)cc(NC(=O)NS(=O)(=O)c2cc(C)c(CCOC)s2)n1
Kd (protein: Fructose-1,6-bisphosphatase 1, PDB entry 4mjo): 0.6 µM (active)

CNC(=O)C[C@H](C)O[P+](O)(O)OC
Kd (protein: Lysozyme C, PDB entry 4tun): 3.87 µM (active)

CC(=O)N[C@H]1[C@H]([C@H](O)[C@H](O)CO)O[C@@H](C(=O)O)C[C@@H]1O
Kd (protein: hemagglutinin with F95Y mutation of influenza virus B/Lee/40(F95Y mutant), PDB entry 4nrk): 0.024 µM (active)
Kd (protein: hemagglutinin with F95Y mutation of influenza virus B/Lee/40, PDB entry 4nrl): 0.0024 µM (active)

CC(=O)N[C@H]1[C@H]([C@H](O)[C@H](O)CO)O[C@@](O[C@H]2[C@@H](O)[C@@H](CO)O[C@@H](O[C@H]3[C@H](O)[C@@H](O)[C@@H](O)O[C@@H]3CO)[C@@H]2O)(C(=O)O)C[C@@H]1O
Kd (protein: Carbohydrate binding domain from Streptococcus pneumoniae NanA sialidase, PDB entry 4c1w): 0.00039 µM (active)

CO[C@]1(C(=O)O)C[C@H](O)[C@@H](NC(=O)CO)[C@H]([C@H](O)[C@H](O)CO)O1
Kd (protein: Outer capsid protein VP4, PDB entry 3tay): 420 µM (active)

CC(=O)N[C@H]1[C@H]([C@H](O)[C@H](O)CO)O[C@@](OC[C@H]2O[C@@H](O)[C@H](O)[C@@H](O)[C@H]2O)(C(=O)O)C[C@@H]1O
Kd (protein: H5 (VN1194) Influenza Virus Haemagglutinin, PDB entry 4bgx): 17000 µM (active)
Kd (protein: Hemagglutinin HA1, PDB entry 4kon): 0.33 µM (active)
Kd (protein: Hemagglutinin(mutant form), PDB entry 4k67): 372 µM (active)
Kd (protein: Hemagglutinin, PDB entry 4k64): 1000 µM (active)
Kd (protein: Telomeric repeat-binding factor 2, PDB entry 4lkk): 1.2 µM (active)
Kd (protein: neuraminidase, PDB entry 4gzx): 645 µM (active)

CC(=O)N[C@@H]1[C@@H](O)[C@H](O[C@@H]2O[C@H](CO)[C@H](O)[C@H](O[C@]3(C(=O)O)C[C@H](O)[C@@H](NC(C)=O)[C@H]([C@H](O)[C@H](O)CO)O3)[C@H]2O)[C@@H](CO)O[C@H]1O
Kd (protein: Hemagglutinin, PDB entry 4k63): 60 µM (active)
Kd (protein: Neuraminidase, PDB entry 4gzw): 30 µM (active)
Kd (protein: hemagglutinin, PDB entry 4lkg): 0.16 µM (active)
Kd (protein: hemagglutinin, PDB entry 4lkj): 0.2 µM (active)

CC(=O)N[C@@H]1[C@@H](O[C@@H]2O[C@@H](C)[C@@H](O)[C@@H](O)[C@@H]2O)[C@H](O[C@@H]2O[C@H](CO)[C@H](O)[C@H](O[C@]3(C(=O)O)C[C@H](O)[C@@H](NC(C)=O)[C@H]([C@H](O)[C@H](O)CO)O3)[C@H]2O)[C@@H](CO)O[C@@H]1O
Kd (PDB entry 4dxg): 0.087 µM (active)

CC(=O)N[C@H]1[C@H]([C@H](O)[C@H](O)CO)O[C@@](O[C@@H]2[C@@H](O)[C@H](O)O[C@H](CO)[C@@H]2O)(C(=O)O)C[C@@H]1O
Kd (protein: Hemagglutinin(mutant form), PDB entry 4k66): 554 µM (active)

CC(=O)N[C@H]1[C@H]([C@H](O)[C@H](O)CO)O[C@@](O)(C(=O)O)C[C@@H]1O
Kd (protein: hemagglutinin, PDB entry 4lkh): 1000 µM (active)

CC(=O)N[C@H]1[C@H]([C@H](O)[C@H](O)CO)O[C@@](O[C@H]2[C@@H](O)[C@@H](CO)O[C@@H](O[C@H]3[C@H](O)[C@@H](O)[C@H](O)O[C@@H]3CO)[C@@H]2O)(C(=O)O)C[C@@H]1O
Kd (protein: Human galectin-3 CRD K176L mutant, PDB entry 4lbl): 11 µM (active)
Kd (protein: wildtype Human galectin-3 CRD, PDB entry 4lbo): 1.7 µM (active)

CC(=O)N[C@H]1[C@H](O[C@@H]2[C@@H](O)[C@H](O)O[C@H](CO)[C@@H]2O)O[C@H](CO)[C@@H](O[C@@H]2O[C@H](CO)[C@H](O)[C@H](O[C@]3(C(=O)O)C[C@H](O)[C@@H](NC(C)=O)[C@H]([C@H](O)[C@H](O)CO)O3)[C@H]2O)[C@@H]1O
Kd (protein: Hemagglutinin HA1, PDB entry 4kom): 0.1 µM (active)

O=C(NC[C@@H](COC(=O)c1cc(O)c(O)c(O)c1)OC(=O)c1cc(O)c(O)c(O)c1)Oc1cccc(C(F)(F)F)c1
Kd (protein: Plasminogen activator inhibitor 1, PDB entry 4g8o): 0.022 µM (active)
Kd (protein: Plasminogen activator inhibitor-1, PDB entry 4g8r): 0.022 µM (active)

C[C@H]1N[C@@H]2[C@@H](O)[C@H](O)[C@@H](CO)O[C@@H]2S1
Kd (protein: BETA-N-ACETYLHEXOSAMINIDASE, PDB entry 4az5): 1.02 µM (active)
Kd (protein: BETA-N-ACETYLHEXOSAMINIDASE, PDB entry 4azc): 1.38 µM (active)

CN1Cc2c(ccc3c2OCO3)-c2ccc3cc4c(cc3c21)OCO4
Kd (protein: Chitinase A(W275G mutant), PDB entry 3as0): 28 µM (active)
Kd (protein: Chitinase A, PDB entry 3arv): 2.3 µM (active)

N[C@@H](CCC(=O)N[C@@H](CSCCN(CCCl)c1ccc(CCCC(=O)O)cc1)C(=O)NCC(=O)O)C(=O)O
Kd (protein: Glutathione S-transferase A1, PDB entry 4hj2): 2950 µM (active)
